Shiga inhibitor: inhibitors of Shiga toxin in Vero cells; Vero cells, Shiga toxin protein synthesis inhibition reporter; inhibition, % at 38.7 µM; actives 9.2% (n = 290,000); AID 2315; in the data active = inhibition mostly above about 28%, no sharp cut-off; inactive = mostly below about 43%; note: 0% is about no effect
SARS PLP yeast: SARS-CoV PLP inhibition in yeast; actives 0.19% (n = 330,000); Potency, µM (top dose mostly 32.9 µM), inactives show at the top dose activity, positive = growth rescue, actives largely listed as activators; S. cerevisiae expressing SARS-CoV PLpro, growth rescue; AID 485353; note: potency is the fitted concentration of half-maximal effect; 0% is about no effect; nearly all actives have a fitted effect of over 55% in size
Pf growth 48h: inhibits P. falciparum growth in the first generation, 48 h. P. falciparum luciferase growth in erythrocytes, 48 h. actives 5.9% (n = 310,000). Potency, µM (top dose mostly 28.7 µM), for the others: at the top dose activity change, negative = inhibition, usual class: inhibitors; active = well fitted inhibition curve with a large enough effect; inconclusive = small, poorly fitted or top-dose-only effect, or another doubt; inactive = no such curve, though single readings can be large or run the other way; note: potency is the fitted concentration of half-maximal effect; % is set by controls: 0 for no effect and ±100 for the full control effect
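Luminescence readout; reporter = integrated firefly luciferase in P. falciparum. RBC culture at 2% hematocrit, 0.1% parasitemia final, 37 C/5% CO2; decreased signal taken as growth inhibition.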
CHX counter: affects cycloheximide protein synthesis inhibition readout, counter-screen; max response, %; actives 12% (n = 300,000); AID 2314; cell reporter, cycloheximide protein synthesis inhibition counterscreen; in the data active = max response mostly above about 13%, no sharp cut-off; inactive = mostly below about 14%; note: read at 38.3 µM for the half of the compounds with a filed dose; 0% is about no effect
NS1 inh: inhibitors of influenza NS1 protein function; Potency, µM (highest dose often 46.1 µM), without a hit: at the highest dose activity, positive = more growth; actives 0.4% (n = 270,000); note: potency is the fitted concentration of half-maximal effect; actives are rising curves; nearly all actives have a fitted effect of over 50% in size
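Compounds were scored for reversing the slow growth caused by influenza A NS1 in S. cerevisiae, measured by optical density at 600 nm. Assay medium contained 2% galactose at pH 6.0; NS1-free yeast of the same strain were the positive control.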
Pf growth 96h: P. falciparum growth inhibition at 96 hour, primary screen for plastid delayed-death inhibitors. Potency, µM (series often up to 28.7 µM), inactives show at the highest dose activity change, negative = inhibition, actives largely listed as inhibitors. actives 6.9% (n = 320,000). P. falciparum luciferase reporter growth, 96 h. AID 504834; active = well fitted inhibition curve with a large enough effect; inconclusive = small, poorly fitted or top-dose-only effect, or another doubt; inactive = no such curve, though single readings can be large or run the other way; note: potency is the fitted concentration of half-maximal effect; % is set by controls: 0 for no effect and ±100 for the full control effect
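P. falciparum expressing integrated firefly luciferase, in erythrocytes at 2% hematocrit, 0.05% parasitemia, incubated with compounds 96 h at 37 C, 5% CO2. Growth inhibition read as loss of luminescence; two-generation exposure targets delayed-death apicoplast inhibitors.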
Numbers without * were called inactive; ? = inconclusive; nt = no result shown. In the library only some 21% were active in any assay of this set; here they are far more common. Unless noted, calls come from the whole dose curve.

SMILES	Shiga inhibitor	SARS PLP yeast	Pf growth 48h	CHX counter	NS1 inh	Pf growth 96h
O=c1[nH]c(-c2ccccc2)nnc1-c1ccccc1	25	0%	80%	18*	-2%	87%
C=C1C(=O)O[C@@H]2C[C@@H](C)[C@H]3C=CC(=O)[C@]3(O)C[C@@H]12	29	2%	?	14*	14%	?
COc1ccc(-n2ncc3c2CC(C)(C)CC3NC(=O)CCN2CCCCC2=O)cc1 (stereo not given)	-11	16%	-8%	-1	2%	-13%
O=C(Nc1ccccc1-c1ccccc1NC(=O)c1ccco1)c1ccco1	-5	9%	10µM*	-3	-16%	?
O=C(Nc1ccc2cn[nH]c2c1)c1ccccc1F	40*	-8%	339%	60*	-9%	384%
Cc1ccc(SCCC(=O)N2CCC(C(N)=O)CC2)cc1	-6	?	28%	14*	4%	?
COC(=O)c1ccc(NC(=O)Nc2ccc(F)cc2F)cc1	143*	-1%	246%	37*	0%	8%
COc1cccc(NC(=O)c2cc([N+](=O)[O-])ccc2NCc2cccnc2)c1	-7	-10%	10µM*	-2	6%	?
CC(=O)Nc1ccc2c(CN3C(=O)NC(C)(c4ccc(C)cc4)C3=O)cc(=O)oc2c1 (stereo not given)	-4	1%	?	-2	nt	?
CC1CCCCC1NC(=S)NC(=O)c1ccccc1Br (stereo not given)	-4	?	?	8	19%	?
COC(=O)c1c(C)[nH]c(O)c1C=Nc1ccc(Oc2ccccc2)cc1	40	0%	48%	13	nt	16%
COc1cc(-n2c(=O)c3ccccc3n(Cc3cc(=O)n4ccccc4n3)c2=O)cc(OC)c1OC	-8	1%	7%	-3	-7%	?
COc1ccc(N2CCN(C(=O)CCc3ccc(S(=O)(=O)NC(C)(C)C)cc3)CC2)cc1	-5	-1%	?	0	-9%	?
CCOc1cccc(Nc2cc3n(c(=O)n2)CCc2cc(OC)c(OC)cc2-3)c1	-4	7%	?	7	7%	3.7µM*
O=C(Nc1ccc2c(c1)oc1ccccc12)c1ccncc1	67*	-15%	30%	51*	-85%	?
Cc1cc(-c2nnc(SCc3ccccn3)o2)no1	19	7%	53%	12	-16%	nt
CCOC(=O)c1cc(-c2ccc(Cl)cc2)nc2c1c(C)nn2CCC#N	-15	-1%	?	-6	-55%	?
Cc1ccc(NC(=O)c2nnn(-c3ccc4c(c3)OCCO4)c2N)cc1	112*	2%	147%	37*	-7%	-28%
COc1ccccc1NC(=O)CC(=O)Nc1ccccc1OC	-1	-1%	28%	-2	1%	-59%
CCCOc1ccccc1C(=O)Nc1ccc(S(=O)(=O)N2CCN(C)CC2)cc1	-18	-3%	?	1	-9%	-22%
Cc1ccc(NC(=O)CNCc2cccs2)cc1Br	52*	0%	7%	26*	-3%	0%
O=C(Nc1ccccc1F)C1CCN(S(=O)(=O)c2cccc3nonc23)CC1	14	2%	1%	-1	27%	0%
Cc1ccccc1NC(=O)c1sc2nc(N3CCOCC3)c3c(c2c1N)CCCC3	22	0%	?	19*	16%	?
O=C1/C(=C\c2ccc(O)c(O)c2)Oc2cc(O)ccc21	19	nt	nt	7	nt	nt
CCCN1C(=O)/C(=C\c2ccncc2)SC1=Nc1ccccc1	-13	-5%	12µM*	-7	-28%	?
O=C(C1=C[C@@H](c2coc3ccccc3c2=O)C[C@@H](OCCCCO)O1)N1CCN(Cc2ccccc2)CC1	-17	-1%	?	-2	-10%	?
COCCCNC(=O)/C=C/c1ccc(Cl)cc1Cl	54*	4%	12%	17*	-52%	18%
COC(=O)c1cc(OC)c(OC)cc1NC(=O)Cn1nnc(-c2ccccc2Cl)n1	-6	5%	4%	-1	-5%	27%
CCS(=O)(=O)c1nc(S(=O)(=O)c2ccc(Cl)cc2)c(N2CCOCC2)s1	7	0%	?	-1	-1%	-13%
Cc1c(Cl)cccc1Nc1nc(N)nc(CN2CCc3ccccc3C2)n1	-17	-10%	9.3µM*	4	1%	nt

Compound activity (PubChem BioAssay)
